Source: PubChem BioAssay (Tox21)
Inconclusive results are not listed. A number with no mark means an inactive call. Activity calls are given as the source filed them. Calls come from the whole dose curve.

Assay: qHTS assay to identify small molecule agonists of the progesterone receptor (PR) signaling pathway - cell viability counter screen (AID 1346799); note: nearly all actives have a fitted effect of over 45% in size
Conditions: PR-UAS-bla HEK293T viability, CellTiter-Glo luminescence, 16 h; series mostly up to 92.4 µM; activity change, negative = cytotoxicity: at the top concentration
Text: National Center for Advancing Translational Sciences [NCATS]
NIH Chemical Genomics Center [NCGC]
U.S. Environmental Protection Agency [EPA]
National Institutes of Environmental Health Sciences [NIEHS]
National Toxicology Program [NTP]
U.S. Food and Drug Administration [FDA]
Progesterone receptor (PR), a nuclear hormone receptor, plays an important role in development, metabolic homeostasis and reproduction. It is activated by the steroid hormone progesterone. Endocrine disrupting chemicals (EDCs) and their interactions with steroid hormone receptors like PR causes disruption of normal endocrine function. To identify the compounds that stimulate PR signaling, a PR-UAS-bla GripTite cell line i.e. PR-UAS-bla HEK293T (Invitrogen, Carlsbad, CA, USA) containing a beta-lactamase reporter gene under the control of an UAS response element was used to screen Tox21 10K compound library. The cytotoxicity of the Tox21 compound library against the PR-bla cell line was tested in parallel by measuring the cell viability using CellTiter-Glo assay in the same wells.
Tox21 Assay Protocol Summary:
PR-UAS-bla HEK293T cells were dispensed at 3,000 cells/5 uL of assay medium containing 2% charcoal stripped FBS per well into black wall/clear-bottom 1536-well plates using a Multidrop Combi (ThermoFisher Scientific, Waltham, MA) dispenser. After the assay plates were incubated at a 37C and 5% CO2 for 6 hr, 23 nL of compounds dissolved in DMSO, positive controls or DMSO only was transferred to the assay plate by a Pintool station (Kalypsys, San Diego, CA). The plates were incubated at 37C and 5% CO2 for 16 hr. Then 1 uL of LiveBLAzer B/G FRET substrate was added using a Flying Reagent Dispenser (FRD, Aurora Discovery, San Diego, CA), the plates were incubated at room temperature for 2 hours, and fluorescence intensity was measured by an Envision plate reader (PerkinElmer, Shelton, CT). For cell viability readout that measures cytotoxicity, 4 uL/well of CellTiter-Glo reagent was added into the assay plates using a FRD. After 30 min incubation at room temperature, the luminescence intensity in the plates was measured using a ViewLux (PerkinElmer) plate reader.
% is set by controls: 0 for no effect and ±100 for the full control effect; potency is the fitted concentration of half-maximal effect.

Structure (SMILES)	activity change, negative = cytotoxicity	Potency
CCCCO	2.17%	
O=C(Nc1ccc(S(=O)(=O)N2CCOCC2)cc1)c1cc(Cl)ccc1NS(=O)(=O)c1ccc(Cl)s1	21.9% [at 42.5 µM]	
CN(C)CCOC(c1ccccc1)c1ccc(Br)cc1 (stereo not given)		16.8 µM (active)
CCO[C@H](Cc1ccc(OCCc2ccc(OS(C)(=O)=O)cc2)cc1)C(=O)O	-17.3% [at 42.5 µM]	
O=C(O)CC(=O)C(=O)O	-3.7%	
CCNc1cc(O)ccc1C	-19.8%	
CCn1cc(C(=O)O)c(=O)c2cnc(N3CCNCC3)nc21	-5.64% [at 42.5 µM]	
CNC(=O)CN(CCN(CCN(CC(=O)[O-])CC(=O)NC)CC(=O)[O-])CC(=O)[O-].O.[Gd+3]	0.679% [at 42.5 µM]	
CC(C)(C)Cl	0.168%	
C/C=C/C=C/CO	5.74%	
CCC(C)(C)CC	12.2%	
NC(N)=NCCC[C@H](N)C(=O)O	-1.33% [at 8.39 µM]	
CC(C)=CCC/C(C)=C/CC/C(C)=C/CO	10.6%	
C[N+]1(C)CCC(OC(=O)C(O)(c2ccccc2)C2CCCC2)C1 (stereo not given)	1.23% [at 42.5 µM]	
O=C(NCCO[N+](=O)[O-])c1cccnc1	-1.81% [at 42.5 µM]	
Cc1ccc(C(C)OC(=O)C2(C)CCC(C(=O)O)C2(C)C)cc1 (stereo not given)	7.47% [at 42.5 µM]	
CC(=O)c1cccc([N+](=O)[O-])c1	7.63%	
CCOC(=O)C(O)c1ccccc1 (stereo not given)	2.86% [at 42.5 µM]	
CC(=O)[O][Al][O]C(C)=O	0.787%	
Cc1[nH]c(C)c(Cl)c(=O)c1Cl	5.96% [at 19 µM]	

Structure (SMILES)	activity change, negative = cytotoxicity	Potency
CCN(CC)CCNc1ccc(CNC=O)c2sc3ccc(OC)cc3c(=O)c12		27.3 µM (active)
Nc1ccc(N)c2c1C(=O)c1ccccc1C2=O	-29%	
C=CCOC(=O)CCC1CCCCC1	-4.8%	
O=C(O)c1nc(Cl)c(Cl)c(Cl)c1Cl	-4.28%	
CC(C)Cc1ccc(C(C)C(=O)OCc2ccccn2)cc1 (stereo not given)	-1.99% [at 42.5 µM]	
O=[N+]([O-])c1ccc2[nH]ncc2c1	13.8%	
CC(=O)c1ccc2c(c1)N(CCCN(C)C)c1ccccc1S2	0% [at 42.5 µM]	
Brc1c2ccccc2c(Br)c2ccccc12	18.6% [at 8.39 µM]	
CCN(CC)c1ccc(C(=C2C=CC(=[N+](CC)CC)C=C2)c2cc(S(=O)(=O)O)ccc2S(=O)(=O)[O-])cc1	-7.28% [at 42.5 µM]	
OC(CN1CCC(Cc2ccc(F)cc2)CC1)c1ccc(Cl)cc1 (stereo not given)	-30.2% [at 42.5 µM]	
COc1cc(Cl)c(OC)cc1N	-26.8%	
COc1cc2nc(N3CCN(C(=O)C4COc5ccccc5O4)CC3)nc(N)c2cc1OC (stereo not given)	31.6% [at 42.5 µM]	
CC[N+](C)(CC)CCOC(=O)C(O)(c1ccccc1)C1CCCCC1 (stereo not given)	-2.58% [at 42.5 µM]	
CNCCCN1c2ccccc2CCc2ccccc21		21.1 µM (active)
CCCn1cnc2c1c(=O)n(CCCCC(C)=O)c(=O)n2C	-1.24% [at 42.5 µM]	
O=C1[C@H]2CCCC[C@H]2C(=O)N1CCCCN1CCN(c2nsc3ccccc23)CC1	1.62% [at 42.5 µM]	
COc1ccc2cccc(CCNC(C)=O)c2c1	-36.5% [at 42.5 µM]	
CC1CCC(=O)C1=O (stereo not given)	0.194%	
Nc1cccc([N+](=O)[O-])c1	-13.9%	
OCc1cc(C(O)CNCCCCCCOCCCCc2ccccc2)ccc1O (stereo not given)	7.22% [at 42.5 µM]	
